# Screening results (PubChem BioAssay)
# Pol III holo inh: DNA polymerase III holoenzyme inhibition. Potency, µM (series often up to 57.1 µM), for the others: at the top dose activity change, negative = inhibition. reconstituted DNA polymerase III holoenzyme replication, biochemical. AID 603. actives 0.25% (n = 71,000); further: potency means the concentration at half of the fitted maximal effect; on the % scale 0 is the no-effect control and ±100 the full control effect
#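 Reconstituted *E. coli* holoenzyme (0.35 nM Pol III, 1 nM beta, 154 nM SSB, 2 nM primase) was preincubated with compound for 15 min at RT. Synthesis on 1.4 nM ssM13Gori ran 35 min, then was stopped with PicoGreen/EDTA and read as dsDNA fluorescence.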
# BRCT inh red: disrupts BRCA1 BRCT binding to phosphoprotein, red fluorophore readout; actives 0.03% (n = 75,000); P38398; BRCT-phosphopeptide binding, red fluorescence polarization; Potency, µM (doses to about 76.9 µM), without a hit: at the highest dose activity change, negative = inhibition, usual class: inhibitors; further: on the % scale 0 is the no-effect control and ±100 the full control effect
#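 Fluorescence polarization: 100 nM His-tagged BRCA1 BRCT with 100 nM TAMRA-labelled phospho-BACH1 decapeptide, phosphate buffer pH 7.3 with 150 mM NaCl, DTT, 0.01% Tween 20; 12 min RT. Binding inhibition seen as FP decrease.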
# BRCT PPI green: blocks human BRCA1 BRCT binding to phosphopeptide, green readout | Potency, µM (series often up to 76.9 µM), inactives show top-dose activity change, negative = inhibition, usual class: inhibitors | P38398 | actives 0.05% (n = 75,000) | BRCA1 BRCT-phosphopeptide binding, green fluorescence polarization;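 further: potency means the concentration at half of the fitted maximal effect; plate controls were peptide without protein for full effect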
#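 Compounds were incubated for 12 min at room temperature with a complex of 100 nM fluorescein-tagged pBACH1 decapeptide and 250 nM His-tagged BRCT protein. Buffer was phosphate pH 7.3 with EDTA, DTT and Tween 20. Disruption of binding lowers the polarization signal.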
# TSHR agonist: agonists of human thyroid stimulating hormone receptor; AID 926; P16473; actives 0.48% (n = 73,000); HEK293-CNG-TSHR cells (CNG channel as cAMP sensor), membrane potential dye, cAMP; Potency, µM (top dose mostly 57.1 µM), inactives show at the highest dose activation, actives largely listed as activators; active means well fitted activation curve with a large enough effect in the main read-out, with a control signal flat, not every such curve was filed as active; inconclusive means small, poorly fitted or top-dose-only effect, or a change in a side signal; inactive means no such curve, though single readings can be large or run the other way; % of control where 0% means no effect;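 further: the control signal comes from parental cells without the receptor; potency means the concentration at half of the fitted maximal effect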
#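 cAMP rise detected as CNG-channel membrane depolarization by fluorescent dye (emission 590 nm), 30 min after compound, following 60 min dye loading containing 100 uM RO 20-1724 at room temperature. Cells: TSHR/CNG HEK 293, with parental CNG HEK 293 as control.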
# TsaE inh: displaces an ADP probe from E. coli YjeE (TsaE). actives 0.05% (n = 71,000). purified YjeE enzyme, qHTS inhibition assay. P0AF67. Potency, µM. AID 605
#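 Purified YjeE (10 uM) with BODIPY Texas Red-labeled ADP probe (2 uM); compounds pin-transferred, 15 min at room temperature. Binding inhibition read as decreased fluorescence polarization; ADP titration as control.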
# HEK293 cAMP ctrl: parental HEK293 cAMP activation (counter-screen). Potency, µM (top dose mostly 57.1 µM), for inactives: top-dose activation, actives largely listed as activators. actives 2.5% (n = 73,000). AID 938. parental HEK293 CNG cAMP sensor, membrane potential fluorescence; further: potency means the concentration at half of the fitted maximal effect; % of control where 0% means no effect; nearly all actives have a fitted effect of over 55% in size
#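 Parental HEK 293 cells stably expressing a cAMP-gated CNG channel were loaded with membrane potential dye containing 100 uM RO 20-1724 for 60 min. Compound added for 30 min; depolarization read as fluorescence intensity at 590 nm.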
# * hit, by the source's call; i = inactive; ? = inconclusive; . = no result shown; [ ] = remark or other dose. Shown are actives, neighbours in structure and some others; about 3.2% of the full set was active somewhere. Unless noted, the call rests on the fitted dose curve; in most records, active means well fitted curve in the direction sought with a large enough effect; inconclusive means small, poorly fitted or top-dose-only effect, or another doubt; inactive means no such curve, though single readings can be large; an effect the other way counts as inactive or inconclusive.
SMILES,Pol III holo inh,BRCT inh red,BRCT PPI green,TSHR agonist,TsaE inh,HEK293 cAMP ctrl
CSCCC(NC(=O)c1ccccc1)c1nc(-c2ccccc2)no1 (configuration not stated),7.6%,-0.1%,-1.4%,?,i,15.8µM*
COc1ccccc1CNc1ncncc1-c1ccc(N(C)C)cc1,5.4%,0.9%,-5.2%,6.31µM*,i,-9.9%
COc1ccc(NC(=O)c2cc(=O)c3ccccc3o2)cn1,-4.7%,-0.9%,-2.4%,-7.0%,i,-12.9%
N#CCSc1nnc2ccc3ccccc3n12,-3.8%,1.8%,-0.6%,6.1%,i,-1.6%
O=c1cc(CSc2nnc(COc3ccc(Cl)cc3)o2)c2ccccc2[nH]1,2.4%,-1.0%,-4.6%,?,i,25.1µM*
COc1ccc(CCNc2oc(COc3ccccc3F)nc2C#N)cc1,-0.5%,-0.3%,6.2%,?,i,20µM*
CCC(c1nnnn1Cc1cccs1)N1CCN(c2nc3ccccc3s2)CC1 (configuration not stated),-6.2%,0.4%,-0.9%,?,i,31.6µM*
Cc1nnc(NC(=O)CSc2cn(CCNC(=O)c3ccccc3)c3ccccc23)s1,-5.1%,-1.4%,-4.0%,-4.1%,i,10.6%
CCCn1c(=O)c2ccccc2n2c(SCCOc3ccc(Cl)cc3)nnc12,1.5%,-1.0%,-1.6%,?,i,25.1µM*
COC(=O)C1=C(C)NC(C)=C(C(=O)OC)C1c1ccc(N(C)C)cc1,-3.9%,0.6%,-1.4%,20µM*,i,4.7%
COc1ccc(-n2nnc3c(=O)n(Cc4cccc(C)c4)cnc32)cc1,-2.1%,-1.3%,1.7%,?,i,25.1µM*
c1cncc(CNc2ncncc2-c2cccnc2)c1,-3.7%,-0.7%,-1.2%,-1.8%,i,-3.1%
CN(C)C[C@@H](O)c1ccc(Cl)c2ccccc12,-6.0%[11.4 µM],-0.6%[15.4 µM],-4.3%[15.4 µM],11.7%[11.4 µM],i,19.6%[11.4 µM]
Cc1cccc(N(C(=O)Cn2nnc3ccccc32)C(C(=O)NCc2ccco2)c2ccncc2)c1C (configuration not stated),?,0.2%,-0.7%,10.8%,i,4.0%
COc1ccc(/C=N/n2c(SC)nnc2-c2ccccc2)cc1C,3.8%,-0.2%,6.3%,?,i,25.1µM*
Cc1ccc(SCc2cc(=O)[nH]c(N3CCN(Cc4ccccc4)CC3)n2)cc1,-5.2%,1.6%,2.6%,-0.8%,i,4.1%
CC(=O)c1cccc(N=C2C(=O)Nc3ccccc32)c1,-5.9%,0.2%,-3.7%,0.4%,i,5.0%
CN1CCN(CCCNC(=O)c2cc3c(=O)n(C)c4ccccc4c3s2)CC1,-11.7%,-1.8%,3.8%,4.5%,i,4.3%
O=c1ccc2c(OCCCCc3ccccc3)c3ccoc3cc2o1,0.9%,-1.6%,1.4%,?,i,25.1µM*
CC(=O)c1ccc(-n2nnnc2SCC(=O)N2CCc3ccccc3C2)cc1,-6.8%,-1.2%,-0.4%,14.2%,i,13.8%
Cc1c(C)n(C(=O)CN2CCC(C(N)=O)CC2)c2ccccc12,4.1%,-0.6%,-0.2%,9.6%,i,8.8%
O=C(O)C1Nc2c(C(=O)N3CCOCC3)cccc2C2C=CCC12 (configuration not stated),-24.4%,-6.8%,-1.4%,-9.3%,i,1.5%
Cc1nccn1S(=O)(=O)c1ccc(Br)cc1Br,-3.9%,0.4%,-1.4%,8.1%,i,21.1%
N#Cc1ccc2ccn(CC(=O)NC3CCCCCC3)c2c1,-1.7%,0.9%,-1.9%,?,i,3.16µM*
